Assay [1] is described as follows: small molecules captured by biotinylated probe aFSTL3 – biochemical, small-molecule microarray, fluorescence 635/667, stem cell growth factor project, primary screen (AID 1064).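 Note: measures binding of the biotinylated anti-FSTL3 antibody to printed compounds.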 The note with it: higher = more signal.
Assay [2] in a line: binders from COS7 lysate, DM2A8 probe, primary screen, torsin A project, cell lysate, small-molecule microarray, fluorescence 635/667 (AID 1065). The note with it: higher = more signal, COS7 lysate expressing mutant human TOR1A.
Assay [3] can be described thus: small molecules captured by biotinylated probe aFGF2 – biochemical, small-molecule microarray, fluorescence 635/667, stem cell growth factor project, primary screen (AID 1067).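 Note: measures binding of biotinylated aFGF2 protein to printed compounds on slides; z-score merges feature fluorescence and signal-to-noise across triplicate slides.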 The note with it: higher = more signal.
Assay [4] is described as follows: small molecules captured by biotinylated probe aFGF10 – biochemical, small-molecule microarray, fluorescence 635/667, stem cell growth factor project, primary screen (AID 1071).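 Note: score merges 667 nm spot intensity and signal to noise from triplicate slides.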 The note with it: higher = more signal.
Assay [5] addresses Neurogenic locus notch homolog protein 2 (Homo sapiens) (UniProt Q04721). In words: small molecules binding Notch2 protein – biochemical, small-molecule microarray, 635 nm fluorescence, stem cell growth factors, primary screen (AID 1073). The note with it: higher = more signal.
For assay [6], the target named is Pro-neuregulin-1, membrane-bound isoform (Homo sapiens) (UniProt Q02297). Briefly: small molecules binding neuregulin-1 protein – biochemical, small-molecule microarray, fluorescence 635/667, psychiatric disease protein project, primary screen (AID 1075).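 Note: score combines 667 nm spot fluorescence with signal to noise.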 The note with it: NRG1 binding, 635 nm fluorescence, higher = more signal.
In assay [7] the test system is Neuregulin-1 EGF-like domain. Briefly: small molecules binding NRG1 EGF domain – biochemical, small-molecule microarray, 635 nm fluorescence, primary screen (AID 1081).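 Note: binding of the protein to compounds printed on small-molecule microarray slides.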 The note with it: higher = more signal.
A short description of assay [8]: FRG1 expression reporter modulators in myotubes – cell-based, C2C12 myotubes, firefly/Renilla luciferase, luminescence, FRG1 inhibition for FSHD, primary screen (AID 1084). The note with it: FRG1 promoter luciferase, higher = more signal, called active from +8 up or from −8 down.
A short description of assay [9]: small molecules captured by biotinylated probe aFST – biochemical, small-molecule microarray, fluorescence 635/667, stem cell growth factor project, primary screen (AID 1086).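 Note: score merges 667 nm fluorescence with signal-to-noise of each printed compound spot.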 The note with it: higher = more signal.
Assay [10] is described as follows: binders of probe aHhip on microarray, primary screen, stem cell growth factor project, biochemical, small-molecule microarray, fluorescence 635/667 (AID 1087).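 Note: score merges spot fluorescence at 667nm with spot signal to noise ratio.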 The note with it: higher = more signal.
The subject of assay [11] is PRMT1 (protein arginine N-methyltransferase 1). Briefly: small molecules binding arginine methyltransferase PRMT1 – biochemical, small-molecule microarray, 635 nm fluorescence, primary screen (AID 1088).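 Note: binding of Prmt1 protein to compounds spotted on small-molecule microarray slides.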 The note with it: higher = more signal.
A short description of assay [12]: growth effects on S. cerevisiae YJM789 – YJM789 clinical isolate, OD600, 24 h, basal, primary screen (AID 1089).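 Note: growth of clinical yeast isolate S. cerevisiae YJM 789 seeded 1000 cells per well; test concentration not given here.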 The note with it: higher = more signal, called active from +8 up or from −8 down.
Assay [13] in a line: S. pombe growth modifiers, basal conditions – strain 972, OD600, 24 h, no modulator, primary screen (AID 1090).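 Note: basal condition with compound alone and no growth modifier present; test concentration not given here.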 The note with it: S. pombe 972 growth, higher = more signal, called active from +8 up or from −8 down.
The nature of assay [14]: budding yeast growth modifiers under rapamycin – strain BY4716, OD600, 96 h, primary screen (AID 1091). Note: test concentration not given here. The note with it: S. cerevisiae BY4716 + rapamycin, higher = more signal, called active from +8 up or from −8 down.
In assay [15] the target is Torsin-1A-interacting protein 2 (Homo sapiens) (UniProt Q8NFQ8). Briefly: small molecules binding lysate-expressed LULL1 – cell lysate, human LULL1 lysate, 635/667 nm fluorescence, primary screen (AID 1092).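 Note: probe is lysate of COS7 cells overexpressing human LULL1; score merges per-feature 667 nm fluorescence with signal-to-noise.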 The note with it: small-molecule microarray, hLULL1 lysate binding, 635 nm fluorescence; higher = more signal.
Assay [16] in a line: optical density change of DRC41 E. coli – strain DRC41, OD650, 24 h, E. coli filamentation project, primary screen (AID 1093).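 Note: MC1000 strain lacking acrAB efflux and sulA so SOS filamentation is blocked; test concentration not given here.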 The note with it: E. coli DRC41 growth, higher = more signal, called active from +8 up or from −8 down.
A short description of assay [17]: probe aLefty2 binding to arrayed compounds – biochemical, biotinylated probe, 635/667 nm fluorescence, primary screen (AID 1094).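 Note: score merges spot fluorescence near 667 nm with spot signal-to-noise ratio.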 The note with it: small-molecule microarray, higher = more signal.
In assay [18] the test system is Noggin (protein binding on small-molecule microarray). Briefly: small molecules binding Noggin protein – biochemical, 635/667 nm fluorescence, primary screen (AID 1095).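 Note: score merges 667 nm feature fluorescence with signal to noise over triplicate slides.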 The note with it: 635 nm fluorescence, higher = more signal.
For assay [19], the target named is Neurogenic locus notch homolog protein 3 (Homo sapiens) (UniProt Q9UM47). In words: small molecules binding NOTCH3 protein – biochemical, 635/667 nm fluorescence, primary screen (AID 1096). The note with it: small-molecule microarray, 635 nm fluorescence, higher = more signal.
Assay [20] can be described thus: probe aEGFR binding to arrayed compounds – biochemical, biotinylated probe, 635/667 nm fluorescence, primary screen (AID 1097).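 Note: probe is a biotinylated anti-EGFR antibody binding compounds printed on slides; score combines fluorescence near 667 nm and signal to noise of each spot.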 The note with it: small-molecule microarray, higher = more signal.

Structures are written as SMILES. Calls of active or inactive are those of the source.

Sequence of Torsin-1A-interacting protein 2 (Homo sapiens) (Q8NFQ8 whole entry, looked up): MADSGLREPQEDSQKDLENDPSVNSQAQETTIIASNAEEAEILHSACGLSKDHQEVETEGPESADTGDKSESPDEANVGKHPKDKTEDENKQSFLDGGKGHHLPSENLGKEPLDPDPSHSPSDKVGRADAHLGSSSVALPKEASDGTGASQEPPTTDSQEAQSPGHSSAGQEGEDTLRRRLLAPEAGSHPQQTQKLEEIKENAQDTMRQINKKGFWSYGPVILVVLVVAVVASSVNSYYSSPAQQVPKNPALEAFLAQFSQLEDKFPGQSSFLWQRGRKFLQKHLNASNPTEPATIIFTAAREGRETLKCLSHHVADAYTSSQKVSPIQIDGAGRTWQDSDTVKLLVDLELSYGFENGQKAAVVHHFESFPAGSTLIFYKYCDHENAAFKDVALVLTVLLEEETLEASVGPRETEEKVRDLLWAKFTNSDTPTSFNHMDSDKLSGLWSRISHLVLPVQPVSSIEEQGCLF
Sequence of Neurogenic locus notch homolog protein 3 (Homo sapiens) (Q9UM47 whole entry, looked up): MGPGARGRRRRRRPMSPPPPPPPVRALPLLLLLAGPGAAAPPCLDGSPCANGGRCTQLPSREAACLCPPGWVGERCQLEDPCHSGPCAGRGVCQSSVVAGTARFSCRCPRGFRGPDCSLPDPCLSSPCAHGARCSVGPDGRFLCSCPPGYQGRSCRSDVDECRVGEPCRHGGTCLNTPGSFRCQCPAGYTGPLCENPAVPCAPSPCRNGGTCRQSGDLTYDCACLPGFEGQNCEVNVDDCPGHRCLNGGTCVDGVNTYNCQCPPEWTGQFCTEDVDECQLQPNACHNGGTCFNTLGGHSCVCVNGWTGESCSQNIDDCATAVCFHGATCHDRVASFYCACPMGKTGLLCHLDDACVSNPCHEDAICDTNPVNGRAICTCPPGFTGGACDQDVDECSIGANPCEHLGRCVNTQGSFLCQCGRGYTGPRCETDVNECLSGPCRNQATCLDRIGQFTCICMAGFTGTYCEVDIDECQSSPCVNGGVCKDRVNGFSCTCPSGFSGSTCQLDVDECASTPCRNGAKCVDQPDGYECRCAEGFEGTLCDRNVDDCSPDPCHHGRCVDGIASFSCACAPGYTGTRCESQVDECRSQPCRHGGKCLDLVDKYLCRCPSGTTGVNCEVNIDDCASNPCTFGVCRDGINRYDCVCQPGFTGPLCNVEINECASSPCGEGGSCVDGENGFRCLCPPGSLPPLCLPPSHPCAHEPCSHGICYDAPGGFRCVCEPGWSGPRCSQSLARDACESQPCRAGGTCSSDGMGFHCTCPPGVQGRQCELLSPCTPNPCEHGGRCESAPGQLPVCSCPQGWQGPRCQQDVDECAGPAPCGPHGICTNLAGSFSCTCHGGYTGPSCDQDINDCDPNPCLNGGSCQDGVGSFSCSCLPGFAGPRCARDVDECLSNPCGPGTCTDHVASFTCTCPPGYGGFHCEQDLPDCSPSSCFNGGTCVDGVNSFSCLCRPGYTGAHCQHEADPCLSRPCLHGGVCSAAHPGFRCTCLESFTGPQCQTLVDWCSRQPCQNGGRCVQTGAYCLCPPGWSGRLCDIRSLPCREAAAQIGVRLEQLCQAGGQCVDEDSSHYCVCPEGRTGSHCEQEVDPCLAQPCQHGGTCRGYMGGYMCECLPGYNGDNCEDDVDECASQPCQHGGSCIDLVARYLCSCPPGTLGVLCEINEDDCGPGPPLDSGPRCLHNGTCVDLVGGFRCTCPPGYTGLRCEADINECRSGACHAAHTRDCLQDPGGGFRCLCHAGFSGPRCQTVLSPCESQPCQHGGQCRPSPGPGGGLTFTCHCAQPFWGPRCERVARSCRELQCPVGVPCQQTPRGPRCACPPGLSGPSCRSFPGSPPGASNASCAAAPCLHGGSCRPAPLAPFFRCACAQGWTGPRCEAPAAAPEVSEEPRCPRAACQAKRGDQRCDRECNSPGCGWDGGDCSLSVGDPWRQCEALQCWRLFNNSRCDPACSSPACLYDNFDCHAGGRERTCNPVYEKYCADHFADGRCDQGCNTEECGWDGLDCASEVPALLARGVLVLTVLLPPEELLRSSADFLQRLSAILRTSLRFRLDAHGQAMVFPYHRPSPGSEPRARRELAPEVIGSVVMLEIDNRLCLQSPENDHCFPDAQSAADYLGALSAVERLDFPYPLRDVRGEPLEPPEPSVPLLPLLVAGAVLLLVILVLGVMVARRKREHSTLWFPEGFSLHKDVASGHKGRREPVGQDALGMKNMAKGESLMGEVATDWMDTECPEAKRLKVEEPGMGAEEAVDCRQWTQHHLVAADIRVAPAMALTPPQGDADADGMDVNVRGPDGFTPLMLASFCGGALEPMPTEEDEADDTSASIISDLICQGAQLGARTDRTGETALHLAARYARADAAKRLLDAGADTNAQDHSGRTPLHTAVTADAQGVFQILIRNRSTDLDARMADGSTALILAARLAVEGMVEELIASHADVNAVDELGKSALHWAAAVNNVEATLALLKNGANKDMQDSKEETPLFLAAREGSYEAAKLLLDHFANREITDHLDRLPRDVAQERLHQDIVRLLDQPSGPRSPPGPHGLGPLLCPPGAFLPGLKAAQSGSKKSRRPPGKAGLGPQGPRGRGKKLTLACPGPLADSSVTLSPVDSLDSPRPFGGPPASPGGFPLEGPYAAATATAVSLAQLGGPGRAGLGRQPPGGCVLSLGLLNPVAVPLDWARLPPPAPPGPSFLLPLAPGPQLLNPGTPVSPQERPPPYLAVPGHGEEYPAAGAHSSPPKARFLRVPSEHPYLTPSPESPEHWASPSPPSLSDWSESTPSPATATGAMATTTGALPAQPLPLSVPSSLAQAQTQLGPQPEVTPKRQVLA
Sequence of Pro-neuregulin-1, membrane-bound isoform (Homo sapiens) (Q02297 whole entry, looked up, the tested form may be a part, canonical isoform): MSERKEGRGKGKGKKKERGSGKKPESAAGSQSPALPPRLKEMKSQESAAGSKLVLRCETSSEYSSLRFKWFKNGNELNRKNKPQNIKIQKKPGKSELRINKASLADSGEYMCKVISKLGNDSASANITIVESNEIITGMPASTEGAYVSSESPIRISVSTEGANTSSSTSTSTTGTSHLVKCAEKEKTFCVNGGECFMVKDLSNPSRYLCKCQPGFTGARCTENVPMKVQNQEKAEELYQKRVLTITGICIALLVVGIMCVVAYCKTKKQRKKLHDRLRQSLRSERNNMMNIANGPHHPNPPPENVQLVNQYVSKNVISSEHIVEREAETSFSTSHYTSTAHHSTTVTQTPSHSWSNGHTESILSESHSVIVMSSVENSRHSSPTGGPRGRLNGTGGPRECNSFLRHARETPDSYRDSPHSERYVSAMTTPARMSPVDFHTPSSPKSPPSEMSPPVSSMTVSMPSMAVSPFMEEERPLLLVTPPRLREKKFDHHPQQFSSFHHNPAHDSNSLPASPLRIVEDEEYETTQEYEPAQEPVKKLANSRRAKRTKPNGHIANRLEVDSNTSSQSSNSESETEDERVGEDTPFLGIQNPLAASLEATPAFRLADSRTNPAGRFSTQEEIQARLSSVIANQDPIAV

Take `COCCCNC(=O)[C@@]1(CCC(=O)OC(C)(C)C)N=C(c2ccc(OCCCO)cc2)O[C@H]1c1ccccc1CN=[N+]=[N-]`: the composite z-score in assay [1] is -0.073; in assay [2], -0.158; in assay [3], -0.0724; in assay [4] it was 0.527; in assay [5], 1.67; in [6] it was 1.59. Further, the composite z-score in assay [7] stood at 1.27; in assay [9], 1.53; in assay [10] it was 0.238; in assay [11], 1.26; in [15], 3.74; in assay [17] it was 0.194. In addition, the composite z-score is 0.624 in [18], 1.06 in assay [19] and 0.305 in [20]. The z-score in assay [8] was 2.42 (inactive); in assay [12], -0.187 (inactive); in assay [13], -0.738 (inactive); in assay [14], -0.363 (inactive); in [16] it was 0.316 (inactive).

On to `CC(C)c1ccc(NN2C(C(O)c3cccc(O)c3)C=CC3C(=O)N(c4ccccc4)C(=O)C32)cc1` (stereo not given), for which the composite z-score worked out at 0.0067 in [1]; 0.422 in assay [2]; 0.0864 in assay [3]; 0.618 in assay [4]; 1.57 in assay [5]; 1.97 in [6]. The composite z-score in assay [7] amounted to 1.3; in assay [9], 1.33; in assay [10] it was 0.122; in assay [11], 1.46; in assay [15], 3.62; in [17], 0.234. In addition, the results for the composite z-score in assay [18], in assay [19] and in assay [20] were 0.527, 1.06 and -0.0053, respectively. Also, the z-score in assay [8] was -1.04 (inactive); in [12] it was 1.18 (inactive); in assay [13], -0.653 (inactive); in [14], 0.697 (inactive); in assay [16], -0.416 (inactive).

As for `O=C1C=CC(=O)[C@@H]2CC(COc3ccccc3)=C3[C@@H](CCc4ccccc4)OB(O)C[C@@H]3[C@H]12`, the composite z-score in assay [1] was 0.232; in assay [2], 2.47; in assay [3], -0.132; in assay [4], 0.272; in [5], 0.222; in assay [6], -0.18. In addition, the composite z-score in [7] was 0.184; in assay [9] it was -0.467; in assay [10], 0.176; in assay [11] it was 0.702; in [15], -0.188; in assay [17], -0.289. Further, the composite z-score stood at 0.533 in [18], 0.49 in [19] and 0.0338 in [20]. For the same compound, the z-score is -1.29 (inactive) in [8]; 0.168 (inactive) in assay [12]; -8.15 (active) in assay [13]; 0.203 (inactive) in [14]; -0.125 (inactive) in assay [16].

Regarding `C=CCOC(=O)[C@H]1[C@@H]2C(=O)O[C@@H](c3ccccc3)[C@@H](c3ccccc3)N2[C@@H](c2ccc(OCCOC(=O)[C@@H]3C[C@@H]4C(=O)NCC(=O)N4[C@@H]3c3ccc(O)cc3)cc2)[C@]12C(=O)Nc1ccccc12`, the composite z-score was -0.214 in assay [1]; 0.454 in assay [2]; -0.0296 in assay [3]; 0.515 in assay [4]; -0.111 in [5]; -0.373 in assay [6]. Moreover, the composite z-score in assay [7] is 1.26; in assay [9], -0.112; in assay [10], -0.0237; in assay [11], 1.56; in [15], 2.35; in assay [17], -0.153. Moreover, the composite z-score in assay [18] was 1.81; in [19] it was 1.12; in assay [20] it was -0.0828. Besides, the z-score in assay [8] is -1.27 (inactive); in [12], -4.85 (inactive); in [13], -0.234 (inactive); in assay [14] it was 1.47 (inactive); in assay [16] it was 2.36 (inactive).

For `COC(=O)c1c(CC[C@@H](CO)NC(=O)N[C@@H](Cc2ccccc2)Cn2cc(C3(O)CCCCC3)nn2)oc(C(C)=O)c1C(=O)OC`, the composite z-score was -0.352 in [1]; 1.02 in [2]; -0.0478 in assay [3]; 0.337 in assay [4]; 0.617 in assay [5]; 0.824 in [6]. The composite z-score in assay [7] was 0.862; in [9], 0.439; in [10], -0.0994; in assay [11], 1.55; in assay [15] it was 1.38; in [17], -0.0441. The composite z-score stood at 1.09 in [18], 1.12 in [19] and 0.0117 in [20]. Moreover, the z-score in [8] was 1.14 (inactive); in assay [12], -2.65 (inactive); in assay [13] it was -1.81 (inactive); in assay [14], -0.415 (inactive); in assay [16], 1.31 (inactive).

Take `Cc1ccc(S[C@]2(C(=O)NCc3ccccc3)CC(=O)N(Cc3ccccc3)[C@@H]2c2ccc(CO)cc2)cc1`: the composite z-score in [1] was 0.264; in [2], -0.443; in [3], -0.0165; in [4] it was 0.793; in assay [5], -0.338; in [6], 1.33. In addition, the composite z-score in assay [7] is 1.09; in assay [9], -0.0886; in assay [10], -0.169; in assay [11] it was 1.55; in assay [15] it was 3.04; in [17] it was -0.001. Also, the figures for the composite z-score in [18], in assay [19] and in assay [20] were -0.9, -0.91 and -0.272, respectively. Besides, the z-score in [8] is -2.33 (inactive); in [12] it was -0.349 (inactive); in [13], -0.288 (inactive); in [14], -0.0702 (inactive); in assay [16], -0.927 (inactive).

Values taken from PubChem BioAssay.
